DAX1 inh-1: DAX1 (NR0B1) inhibitors, primary screen, cell-based, HEK293, Gal4-DAX1, luciferase luminescence; Nuclear receptor subfamily 0 group B member 1 (Homo sapiens), P51843; HEK293 Gal4-DAX1 luciferase reporter; inhibition, % at 6.75 µM; 340,000 tested, 0.99% active;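 active = inhibition above the mean over all tested compounds plus 3 SD, cut at about 4.2% in these data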;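 note: 0% = DAX1-transfected cells with DMSO and 100% = empty-vector control cells with DMSO; inhibition shows as a rise in luminescence from relieved DAX1 repression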
Target sequence (P51843 207-470 limits assumed): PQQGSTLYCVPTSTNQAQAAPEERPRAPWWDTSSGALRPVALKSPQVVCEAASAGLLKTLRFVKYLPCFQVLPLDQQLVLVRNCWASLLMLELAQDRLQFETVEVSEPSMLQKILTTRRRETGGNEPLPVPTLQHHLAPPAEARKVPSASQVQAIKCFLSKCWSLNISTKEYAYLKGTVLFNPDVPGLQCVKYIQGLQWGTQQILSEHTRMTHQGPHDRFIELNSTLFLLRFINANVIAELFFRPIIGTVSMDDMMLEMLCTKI
ssDAF-12 act: S. stercoralis DAF-12 nuclear receptor activators, primary screen, cell-based, luminescence, HEK293, GRIP1 co-expression, lit1-tk-luc; Nuclear hormone receptor DAF-12 (Strongyloides stercoralis); HEK293 ssDAF-12/GRIP1 lit1-tk-luc reporter; % of 3 µM dafachronic acid response; activation, % at 6.8 µM; 370,000 tested, 1% active; AID 652126, 2013;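 active = activation above the mean over all tested compounds plus 3 SD, cut at about 0.9% in these data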;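 note: 0% = DMSO-only wells and 100% = 3 µM delta7-dafachronic acid wells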
hgDAF-12 ag: H. glycines DAF-12 receptor agonists, primary screen, cell-based, luminescence, HEK293, GAL4 fusion, UAS-luciferase | activation, % at 6.8 µM | Nuclear hormone receptor DAF-12 (Heterodera glycines), GAL4 fusion | HEK293 GAL4-hgDAF12 UAS-luciferase reporter, agonist luminescence; normalized to butyrate control | 370,000 tested, 1.8% active | AID 687014, 2013;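 active = activation above a cutoff set at the mean of all screened compounds plus 3 SD, cut at about 10% in these data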;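 note: 0% = DMSO wells and 100% = sodium butyrate wells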
DAX1 inh-2: DAX1 (NR0B1) inhibitors on StAR promoter, primary screen, cell-based, luminescence, SF-1 (NR5A1), full-length DAX-1 | HEK293T StAR-luciferase reporter, SF-1/DAX-1 repression relief | inhibition, % at 6.8 µM | 370,000 tested, 1.1% active;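 active = inhibition above the mean over all tested compounds plus 3 SD, cut at about 3.6% in these data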;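 note: 0% = DAX-1 cells with DMSO and 100% = cells lacking DAX-1 with DMSO; higher inhibition means more luminescence from relief of DAX-1 repression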
hcDAF-12 act: H. contortus DAF-12 nuclear receptor activators, primary screen, cell-based, luminescence, HEK293, lit1-tk-luc reporter | HEK293 hcDAF-12 lit1-tk-luc reporter; 0% DMSO, 100% Δ7-dafachronic acid | activation, % at 6.8 µM | 370,000 tested, 1.4% active | AID 652067, 2013;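 active = activation above the mean of all tested compounds plus 3 SD, cut at about 5.5% in these data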;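 note: 100% = response to 3 µM Δ7-dafachronic acid high control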
hgDAF12 conf: H. glycines DAF-12 receptor agonists, confirmation, cell-based, luminescence, HEK293, GAL4-LBD fusion; HEK293 GAL4-hgDAF12 luciferase reporter, agonist mode; percent of butyrate response; activation, % at 6.8 µM; shares compounds with hgDAF-12 ag; 3,300 tested, 80% active;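 active = mean activation over triplicate wells above the hit cutoff derived from the earlier primary screen, cut at about 11% in these data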;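 note: 0% = DMSO low control and 100% = 2 mM sodium butyrate high control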
LXR ag 2: LXR agonists, Gal4 luciferase reporter, confirmation, counter-screen for hgDAF-12 agonist project, cell-based, luminescence, HEK293, H. glycines campaign; shares compounds with hgDAF-12 ag; 24 h; activation, % at 6.8 µM; 3,300 tested, under 10 active;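 active = mean activation of the triplicate above a set limit carried over from the primary screen, none filed active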
* marks the source's active call; other numbers are inactive results; / = no result given. Most compounds without a hit are left out; they make up all but 4.1% or so of the library.

SMILES | DAX1 inh-1 | ssDAF-12 act | hgDAF-12 ag | DAX1 inh-2 | hcDAF-12 act | hgDAF12 conf | LXR ag 2
CCN(CC)c1ccc(N=Nc2ncn[nH]2)cc1 | / | 0 | 15* | 2 | 4 | 10 | 0
CN1CCN(C(=O)c2ccc(-c3cccs3)s2)CC1 | / | -1 | 9 | 2 | 1 | / | /
O=C(COc1cccc2cccnc12)Nc1nccs1 | 2 | 1 | 14* | 1 | 4 | 10* | 1
COC(=O)[C@]12C[C@H](CC(=O)NCc3cccc(C(F)(F)F)c3)C(=O)N(Cc3cccc4ccccc34)C1=C[C@H](COCc1ccccc1)O[C@@H]2C | / | -2 | -2 | -1 | -2 | / | /
COc1ccc(NC(=O)c2cc3ccccc3o/c2=N\NS(=O)(=O)c2ccc(C)cc2)cc1 | 2 | 0 | 14* | 2 | 6.0* | 13* | 1
O=C(/C(=C(/[O-])c1ccccc1)[n+]1ccccc1)c1ccc([N+](=O)[O-])cc1 | 1 | -2 | 3 | 1 | 1 | / | /
O=C(NCCN1C(=O)C2C3C=CC(C3)C2C1=O)Nc1ccc(Br)cc1 (stereo not given) | 4 | 0 | 13* | 3 | 3 | 11* | 0
CCOC(=O)N1CCC(NC(=O)Cn2ncc3ccccc32)CC1 | 0 | -1 | 1 | 0 | -1 | / | /
C/C(=N\NC(=O)c1ccn(C)n1)c1cccc(NC(=O)c2ccc(C)s2)c1 | 2 | 0 | 14* | 1 | 1 | 7 | 0
CC(=O)Nc1ccc(NC(=S)NC(=O)C2CC2)cc1 | 0 | 0 | 1 | 2 | 2 | / | /
CC(C)CSc1nnc2c(n1)[nH]c1ccccc12 | 2 | 1.2* | 14* | 4.0* | 6.4* | 12* | 1
COc1cccc(C(=O)Nc2ccc3c(c2)OCO3)c1OC | 1 | 1 | 14* | 1 | 5.8* | 14* | 1
COc1cc(OC)c(OC)cc1C=Cc1ccc2ccccc2n1 | -1 | 1 | 8 | 1 | 3 | / | /
COc1ccc2nc(C)cc(SCC(=O)OC(C)C)c2c1 | 1 | -2 | 3 | 0 | -1 | / | /
CC(C)(C)S(=O)(=O)N1C[C@H]2CC(=O)C=C2[C@@H]1CCO | / | -1 | 0 | 0 | 0 | / | /
CN1CCSc2ccc(C(=O)NCc3cccc(F)c3)cc21 | 1 | -2 | 3 | -1 | -1 | / | /
CC1=NN(c2ccccc2)C(=O)C1c1ccccc1 (stereo not given) | -1 | -1 | 0 | -1 | -2 | / | /
CC(=O)Nc1cc(F)c2c(c1F)Cc1cc(F)ccc1-2 | 3 | 0 | 16* | 2 | 3 | 12* | 0
Cc1ccc(N2Cc3ccccc3C2=S)cc1 | 2 | 1 | 21* | 4 | 4 | 20* | 1
c1ccc2[nH]c(NCc3ccc4c(c3)OCO4)nc2c1 | 1 | -1 | 14* | 3 | 3 | 10 | 0
COC(=O)c1ccc(S(=O)(=O)N2CCC(NC(=O)Cc3cccc(C)c3)CC2)cc1 | / | -1 | 2 | 0 | -2 | / | /
CCOC(=O)N1C(=O)C[C@](Sc2ccc(OC)cc2)(C(=O)N2CCN(C(C)=O)CC2)[C@H]1c1ccc(OC)cc1 | / | 0 | 0 | -2 | -1 | / | /
COc1ccc(OC)c(S(=O)(=O)N2CCCCC2C(=O)N2CCCN(C)CC2)c1 (stereo not given) | / | -1 | 0 | -1 | -3 | / | /
Cn1c(=O)c2cc(S(=O)(=O)N3CCN(Cc4ccccc4)CC3)ccc2n(C)c1=O | / | -1 | 0 | 0 | 2 | / | /
CC(C)c1ccc(NC(=O)c2cccnc2)cc1 | 1 | 0 | 8 | 3 | 5 | / | /
SMILES | DAX1 inh-1 | ssDAF-12 act | hgDAF-12 ag | DAX1 inh-2 | hcDAF-12 act | hgDAF12 conf | LXR ag 2
Cc1ccc(-c2nn(-c3ccccc3)cc2C=O)o1 | 1 | 0 | 13* | 4 | 3 | 10 | 0
CC(C)[C@@H](C)/C=C/[C@@H](C)[C@H]1CC[C@@H]2[C@]1(C)CCC1[C@]23C=C[C@]2(C[C@@H](O)CC[C@]12C)N(c1ccc(F)cn1)O3 (stereo not given in full) | / | 0 | 3 | 1 | 2 | / | /
Cc1ccc(S(=O)(=O)N2CCN(CC(=O)NCC3(N4CCOCC4)CCCCC3)CC2)cc1 | -1 | -1 | 0 | 1 | 2 | / | /
C[C@@H]1O[C@@H](n2c3ccc(Cl)cc3c3ccc4c5cc(Cl)ccc5[nH]c4c32)[C@H](O)[C@H](O)[C@H]1O | / | -2 | 1 | 0 | 1 | / | /
CCN(C(=O)CSc1nnc(-c2cccc(F)c2)n1N)c1c(N)n(Cc2ccccc2)c(=O)[nH]c1=O | 2 | -1 | 19* | 0 | -1 | -1 | 0
COc1ccccc1/C=N\N=C(\N)c1ccccn1 | 0 | 1.1* | 13* | 3.9* | 6.0* | 14* | 1
COc1ccc(Nc2nc(N)c3ccccc3n2)c(OC)c1 | 4.8* | 1 | 13* | 1 | 4 | 15* | 1
Cc1nccn1-c1ccc(NC(=O)[C@@H](Cc2ccccc2)NC(=O)[C@H]2O[C@@H](n3ccc(=O)[nH]c3=O)[C@H](O)[C@@H]2O)cc1 | / | -1 | 6 | 0 | -2 | / | /
Cc1ccc2nc(-c3ccc(Cl)cc3)c(Cc3cccc(Cl)c3)n2c1 | / | -1 | 13* | 3.9* | 2 | 3 | 0
Cc1ccc2nc(NC(=O)CCn3cccc3)sc2c1 | 2 | -2 | 15* | 3 | 2 | 9 | 0
CCc1nnc(NC(=O)c2ccc(C)o2)s1 | 0 | 0 | 6 | 3 | 1 | / | /
O=C(N[C@H](C(=O)N1CCC[C@H]1C(=O)NCCc1ccccc1Cl)c1ccccc1)c1ccco1 | / | -1 | -1 | 0 | -1 | / | /
COc1ccc(OC)c(C(=O)COC(=O)c2cccnc2Cl)c1 | 2 | -1 | 3 | 0 | 0 | / | /
C=CCSc1nnc(-c2ccc(Cl)cc2Cl)o1 | 2 | 0 | 14* | 3 | 4 | 14* | 1
O=C(NC1CCCCN(Cc2cccc(Cl)c2)C1=O)c1ccc(-c2ccccc2)cc1 (stereo not given) | / | -2 | 4 | -4 | 0 | / | /

From PubChem BioAssay
